Screening data deposited in PubChem by several laboratories.
PP5 inh – PP5 phosphatase inhibitors, primary screen, biochemical, fluorescence. Serine/threonine-protein phosphatase 5 (Homo sapiens), P53041. purified PP5c, OMFP substrate fluorescence. inhibition, % at 6.7 µM. hit rate 0.18% among 320,000;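 active = inhibition above the campaign's mean inhibition across all tested compounds plus 3 SD, cut at about 9.5% in these data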
Target sequence (P53041 whole entry, looked up): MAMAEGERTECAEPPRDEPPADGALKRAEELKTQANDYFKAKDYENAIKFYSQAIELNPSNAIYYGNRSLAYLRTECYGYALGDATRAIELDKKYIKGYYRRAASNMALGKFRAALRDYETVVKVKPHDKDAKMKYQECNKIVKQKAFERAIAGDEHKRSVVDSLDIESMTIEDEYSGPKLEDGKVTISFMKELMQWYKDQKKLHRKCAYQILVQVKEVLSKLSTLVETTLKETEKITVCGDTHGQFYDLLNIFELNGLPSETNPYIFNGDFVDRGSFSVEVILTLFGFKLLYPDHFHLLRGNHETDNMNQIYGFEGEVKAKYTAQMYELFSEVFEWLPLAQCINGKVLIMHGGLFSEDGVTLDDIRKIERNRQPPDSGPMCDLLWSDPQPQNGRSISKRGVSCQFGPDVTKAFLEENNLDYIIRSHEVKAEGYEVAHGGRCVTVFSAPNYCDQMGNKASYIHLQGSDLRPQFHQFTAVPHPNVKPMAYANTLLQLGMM
Beta apoptosis – inhibitors of cytokine-induced beta cell apoptosis, primary screen, luminescence; INS-1E cytokine-induced death, ATP luminescence, 48 h; percent of positive-control rescue, neutral wells zero; protection from apoptosis, % (concentration not given with the values); hit rate 0.8% among 300,000;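 active = Every replicate reaches about 75%, or at least half do and their mean reaches it too, limit read from the data; inconclusive = At least half of replicates reach the limit but their mean does not; inactive = Under half of replicates reach the limit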;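 also: higher means more ATP so stronger rescue from cytokine killing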
CSC inhib – cancer stem cell viability inhibitors, primary screen, luminescence | cancer stem cell-like cells viability | inhibition, % at 7.5 µM | hit rate 1.1% among 300,000; in the data active = inhibition above about 75%; inconclusive = no clear call, values can overlap the other calls; tested in HMLE shEcad cells
PP1 counter – PP1-alpha phosphatase inhibitors, primary screen, counter-screen for PP5 inhibitor project, biochemical, fluorescence, OMFP substrate, single point; Serine/threonine-protein phosphatase PP1-alpha catalytic subunit (Homo sapiens), P62136; purified PP1alpha; inhibition, % at 6.7 µM; hit rate 0.9% among 320,000;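 active = inhibition above the mean inhibition of all tested compounds plus 3 SD, computed separately for each screening campaign, cut at about 15% in these data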
Mdm2-MdmX inh – inhibitors of human Mdm2-MdmX association, primary screen, cell-based, luminescence, split luciferase, SaOS-2, uHTS. AID 485346, 2010. hit rate 3% among 330,000. SaOS-2 split-luciferase Mdm2/MdmX complementation. Protein Mdm4 (Homo sapiens) + E3 ubiquitin-protein ligase Mdm2 (Homo sapiens), …. inhibition, % at 8 µM;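 active = inhibition of at least 50% at 8 µM in the primary screen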
Calb FLC – C. albicans growth inhibition with fluconazole, primary screen, CaCi-2 strain, Alamar Blue fluorescence | growth inhibition, % (no concentration beside the values) | hit rate 0.57% among 300,000 | C. albicans CaCi-2 (fluconazole-resistant clinical isolate) + fluconazole, 48 h | AID 1979, 2009;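 active = growth inhibition above about 58% in most replicates, limit read from the data, passing the limit was not always enough; inconclusive = exactly half the replicates above a set limit; inactive = most replicates below a set limit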;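 also: all wells also contain fluconazole at 8 µg/ml as a sub-toxic cotreatment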
Mdm2 MdmX conf – Mdm2-MdmX complex disruptors, retested hits, confirmation, luminescence, single concentration; shares compounds with Mdm2-MdmX inh; Mdm2-MdmX binding, luminescent assay; inhibition, % at 8 µM; hit rate 55% among 10,000; AID 489028, 2010; in the data active = inhibition above about 40%
Full FLuc ctr – full-length luciferase signal inhibition, confirmation, counter-screen for Mdm2/MdmX interaction inhibitor project, cell-based, single concentration, SaOS-2. shares compounds with Mdm2-MdmX inh. SaOS-2 full-length luciferase counterscreen, luminescence. inhibition, % at 8 µM. hit rate 77% among 6,200. AID 504607, 2011;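 active = mean inhibition at 8 µM reaching about 37%, which flags the compound as non-specific, limit read from the data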;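 also: p53-null SaOS-2 cells with luciferase driven by a doxycycline-inducible promoter; compound on cells about two nights before reading with doxycycline added after day one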
A number is an active result; 0 = inactive; ? = inconclusive; - = no result shown; + = active, no number. Compounds with a hit are over-represented: about 4.9% of the library has one in this group of screens.

SMILES	PP5 inh	Beta apoptosis	CSC inhib	PP1 counter	Mdm2-MdmX inh	Calb FLC	Mdm2 MdmX conf	Full FLuc ctr
CCC12C(=O)C(CC)(C(c3ccccc3)=C1c1ccccc1)[C@@H]1C(=O)N(c3ccc(C)cc3)C(=O)C12 (stereo partly drawn)	0	0	0	0	0	0	-	-
CC(=O)/C(C#N)=C1\NC(=O)C(Cc2ccc(C)c(Cl)c2)S1 (stereo not drawn)	0	0	0	0	79	0	78	0
COc1ccccc1CNC(=O)C(=O)Nc1ccc(C(=O)N2CCC(C)CC2)cc1	0	0	-	0	0	0	-	-
Cn1nnnc1Sc1ncnc2scc(-c3ccc(C#N)cc3)c12	0	0	0	0	87	-	79	60
NC(=O)Cn1c(=O)n(CCc2ccccc2)c(=O)c2c3c(sc21)CCCC3	0	0	0	0	58	0	0	-
COc1ccc(/C=C2\SC(=S)N(CCC(=O)NCCc3ccc(O)cc3)C2=O)cc1	0	0	0	0	79	0	71	0
CC(C)Cc1ccc(CN2CCCC(NC(=O)CCN3CCCCC3=O)C2)cc1 (stereo not drawn)	0	0	0	0	0	0	-	-
O=c1c2c3c(sc2nc(N2CCNCC2)n1-c1cccc(Cl)c1)CCCCC3	0	0	0	15	67	0	0	-
CC(C)(C)NC(=O)C[C@H]1C[C@H](C(=O)N2CCCCC2)[C@@]2(CCc3ccccc3)c3[nH]c4ccc(Cl)cc4c3CCN2C1=O	-	-	-	-	52	-	0	73
Cc1cc(C(=O)CSc2nnnn2C)c(C)n1CCc1ccc(Cl)cc1	0	0	0	0	55.4	-	0	-
Oc1cccc(C(Nc2nccs2)c2ccc3cccnc3c2O)c1 (stereo not drawn)	0	77	110	0	77	103	81	0
CC1=C(C(=O)OC2CCCCCCC2)C(c2cc3c(cc2Br)OCO3)CC(=O)N1 (stereo not drawn)	0	0	118	0	78	0	0	-
COc1ccc(C23CC4CC(CC(C4)C2)C3)cc1C(=O)NCCN(C)C	0	0	0	0	61.9	0	0	-
CSc1cccc(N2CC(C(=O)NCCC3=CCCCC3)CC2=O)c1 (stereo not drawn)	0	0	0	0	0	0	-	-
CC1CCc2nc3ccccc3c(C(=O)OCC(=O)N3CCc4ccccc43)c2C1 (stereo not drawn)	0	0	0	0	0	0	-	-
Cc1ccc(S(=O)(=O)Nc2ccccc2C(=O)Nc2nc(-c3ccc(F)cc3)cs2)cc1	0	99	0	17	86	0	90	0
COc1cc(C2NCC(c3ccc(Cl)cc3Cl)c3c2[nH]c2ccccc32)cc(OC)c1OC (stereo not drawn)	0	0	81	0	61	0	0	-
Cc1cccnc1NCc1ccc(O)c2ncccc12	0	-	0	0	57	0	0	-
CC1(C)CC2CC(C)(CN2C(=O)COC(=O)c2cccc([N+](=O)[O-])c2)C1 (stereo not drawn)	-	0	0	-	0	-	-	-
O=C1C=C(Nc2ccccc2C(=O)O)c2ccccc2C1=O	0	0	0	0	0	0	-	-
CCN(CC)C(=O)C1CCCc2c1[nH]c1ccc(Cl)cc21 (stereo not drawn)	0	0	0	0	84	0	72	0
COc1ccc(-n2nc(C(=O)NCC(=O)NCc3ccc(F)cc3)c3ccccc3c2=O)cc1OC	0	0	-	0	80.3	0	0	-
COc1ccc(/C=N/NC(=O)c2nc(-c3ccccc3)n(-c3ccccc3)n2)c(O)c1	0	103	-	16	63	0	66	41
Cc1ccc(Cl)cc1NC(=O)Cn1nc(-c2cccs2)ccc1=O	0	0	0	0	0	0	-	-
Cc1nn(C(C)C(=O)N2CCOCC2)c(C)c1[N+](=O)[O-] (stereo not drawn)	0	0	0	0	0	0	-	-
COc1ccc(-c2cc(C(=O)NCC3CCCO3)c3cc(C(C)C)ccc3n2)cc1 (stereo not drawn)	0	0	0	0	0	0	-	-
O=C(COC(=O)CCN=C1NS(=O)(=O)c2ccccc21)NNC(=O)c1ccccc1	0	0	-	0	0	0	-	-
